{"source": "ChEMBL document CHEMBL3433997", "about": "“St. Jude Leishmania screening dataset” (2016)", "assay_type_in_all_cases": "functional", "key": {"[1]": {"biological_target": "Solute carrier family 2, facilitated glucose transporter member 1 (Homo sapiens) (UniProt P11166)", "sequence (P11166 whole entry)": "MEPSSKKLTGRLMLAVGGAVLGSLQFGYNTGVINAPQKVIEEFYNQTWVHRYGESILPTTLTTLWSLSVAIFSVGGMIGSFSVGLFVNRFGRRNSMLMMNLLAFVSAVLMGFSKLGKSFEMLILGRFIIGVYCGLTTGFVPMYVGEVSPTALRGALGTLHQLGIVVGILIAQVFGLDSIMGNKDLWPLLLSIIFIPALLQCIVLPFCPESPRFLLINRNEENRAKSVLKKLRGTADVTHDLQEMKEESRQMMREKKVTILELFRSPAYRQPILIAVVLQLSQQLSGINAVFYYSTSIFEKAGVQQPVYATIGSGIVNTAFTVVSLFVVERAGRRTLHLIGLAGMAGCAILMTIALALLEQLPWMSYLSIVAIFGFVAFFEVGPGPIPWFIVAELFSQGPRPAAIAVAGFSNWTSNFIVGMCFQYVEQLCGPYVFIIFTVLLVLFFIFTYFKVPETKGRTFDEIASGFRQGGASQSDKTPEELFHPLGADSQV", "assay": "ST_JUDE_LEISH: Cytotoxicity at 2uM final concentration against transgenic Leishmania Mexicana promastigotes LmGLUT1 that are glucose transport deficient and complemented with the human glucose transporter GLUT1. Activity is measured by DNA content using SYBR green in vitro"}, "[2]": {"biological_target": "Hexose transporter 1 (Plasmodium falciparum) (UniProt O97467)", "assay": "ST_JUDE_LEISH: Cytotoxicity at 2uM final concentration against transgenic Leishmania Mexicana promastigotes LmPfHT that are glucose transport deficient and complemented with the Plasmodium falciparum hexose transporter. Activity is measured by DNA content using SYBR green in vitro"}, "[3]": {"biological_target": "Glucose transporter (Leishmania mexicana) (UniProt O61059)", "assay": "ST_JUDE_LEISH: Cytotoxicity at 2uM final concentration against transgenic Leishmania Mexicana promastigotes LmGT2 that are glucose transport deficient and complemented with the L. Mexicana glucose transporter 2. Activity is measured by DNA content using SYBR green in vitro"}}}
{"compound": "O=C(Nc1ccc(Cl)c(Cl)c1)Nc1ccc2c(c1)CCNCC2", "values": [{"measurement": "inhibition", "setting": "[1]", "value": -0.33, "unit": "%"}, {"measurement": "inhibition", "setting": "[2]", "value": 0.96, "unit": "%"}, {"measurement": "inhibition", "setting": "[3]", "value": 0.79, "unit": "%"}]}
{"compound": "O=C(/C=C/c1ccc(Cl)cc1)NCCCCCN1CCCN(C(=O)Nc2cccc(Cl)c2)CC1", "values": [{"measurement": "inhibition", "setting": "[1]", "value": -2.75, "unit": "%"}, {"measurement": "inhibition", "setting": "[2]", "value": -1.85, "unit": "%"}, {"measurement": "inhibition", "setting": "[3]", "value": -1.25, "unit": "%"}]}
{"compound": "CC[C@H](C)CNC(=O)c1cncc(-c2cccc(CN3CCC(N4CCCC4)CC3)c2)c1", "values": [{"measurement": "inhibition", "setting": "[1]", "value": -3.12, "unit": "%"}, {"measurement": "inhibition", "setting": "[2]", "value": 2.1, "unit": "%"}, {"measurement": "inhibition", "setting": "[3]", "value": -0.34, "unit": "%"}]}
{"compound": "CCOc1cc(C(=O)NC2CCN(Cc3ccccc3)CC2)ccc1-c1nc2cc(Cl)ccc2[nH]1", "values": [{"measurement": "inhibition", "setting": "[1]", "value": 4.1, "unit": "%"}, {"measurement": "inhibition", "setting": "[2]", "value": 5.59, "unit": "%"}, {"measurement": "inhibition", "setting": "[3]", "value": 3.09, "unit": "%"}]}
{"compound": "FC(F)(F)c1ccc2[nH]c(-c3cccc(-c4cccc(CN5CCN(c6ccncc6)CC5)c4)c3)nc2c1", "values": [{"measurement": "inhibition", "setting": "[1]", "value": 1.83, "unit": "%"}, {"measurement": "inhibition", "setting": "[2]", "value": 2.18, "unit": "%"}, {"measurement": "inhibition", "setting": "[3]", "value": 3.38, "unit": "%"}]}
{"compound": "O=C(Cc1ccsc1)NCC(c1ccccc1Cl)c1c[nH]c2ccccc12", "note": "(centres undefined)", "values": [{"measurement": "inhibition", "setting": "[1]", "value": 6.27, "unit": "%"}, {"measurement": "inhibition", "setting": "[2]", "value": 5.24, "unit": "%"}, {"measurement": "inhibition", "setting": "[3]", "value": 4.67, "unit": "%"}]}
{"compound": "Cc1cccc2nc(C(=O)Nc3nc(CN4CCC(C)CC4)cs3)cn12", "values": [{"measurement": "inhibition", "setting": "[1]", "value": -0.22, "unit": "%"}, {"measurement": "inhibition", "setting": "[2]", "value": -1.59, "unit": "%"}, {"measurement": "inhibition", "setting": "[3]", "value": 1.62, "unit": "%"}]}
{"compound": "Nc1nc(N)c2c(Sc3ccccc3)cccc2n1", "values": [{"measurement": "inhibition", "setting": "[1]", "value": 3.38, "unit": "%"}, {"measurement": "inhibition", "setting": "[2]", "value": 3.48, "unit": "%"}, {"measurement": "inhibition", "setting": "[3]", "value": 2.7, "unit": "%"}]}
{"compound": "CC(C)CC(C)NC(=O)C1Cc2c([nH]c3cc(Cl)ccc23)C2(CCN(CCc3ccccc3)CC2)N1", "note": "(centres undefined)", "values": [{"measurement": "inhibition", "setting": "[1]", "value": 6.97, "unit": "%"}, {"measurement": "inhibition", "setting": "[2]", "value": 7.27, "unit": "%"}, {"measurement": "inhibition", "setting": "[3]", "value": 4.34, "unit": "%"}]}
{"compound": "CCCN1CCN(Cc2ccc(-c3ccc(-c4nc5ccccc5[nH]4)s3)cc2)CC1", "values": [{"measurement": "inhibition", "setting": "[1]", "value": -0.29, "unit": "%"}, {"measurement": "inhibition", "setting": "[2]", "value": 2.1, "unit": "%"}, {"measurement": "inhibition", "setting": "[3]", "value": 1.19, "unit": "%"}]}
{"compound": "Cc1cc(NCCC(=O)Nc2ccccc2)nc(NCC2CCCCC2)n1", "values": [{"measurement": "inhibition", "setting": "[1]", "value": 5.97, "unit": "%"}, {"measurement": "inhibition", "setting": "[2]", "value": 3.39, "unit": "%"}, {"measurement": "inhibition", "setting": "[3]", "value": 3.6, "unit": "%"}]}
{"compound": "COc1ccc2ccc(OC)c(CNCCCCCCNCc3c(OC)ccc4ccc(OC)cc34)c2c1", "values": [{"measurement": "inhibition", "setting": "[1]", "value": 5.41, "unit": "%"}, {"measurement": "inhibition", "setting": "[2]", "value": 9.06, "unit": "%"}, {"measurement": "inhibition", "setting": "[3]", "value": 4.72, "unit": "%"}]}
{"compound": "CCCCCn1c(Sc2ccc(C#N)c([N+](=O)[O-])c2)nnc1-c1ccc(OC)cc1", "values": [{"measurement": "inhibition", "setting": "[1]", "value": 9.26, "unit": "%"}, {"measurement": "inhibition", "setting": "[2]", "value": 6, "unit": "%"}, {"measurement": "inhibition", "setting": "[3]", "value": 4.8, "unit": "%"}]}
{"compound": "Cc1cnc(C(=O)Nc2cccc(-c3csc(-c4nc5ccccc5[nH]4)c3)c2)cn1", "values": [{"measurement": "inhibition", "setting": "[1]", "value": 5.41, "unit": "%"}, {"measurement": "inhibition", "setting": "[2]", "value": 1.2, "unit": "%"}, {"measurement": "inhibition", "setting": "[3]", "value": 3.93, "unit": "%"}]}
{"compound": "COc1cc2nc(NCCc3ccccc3)nc(NCc3nccs3)c2cc1OC", "values": [{"measurement": "inhibition", "setting": "[1]", "value": 1.89, "unit": "%"}, {"measurement": "inhibition", "setting": "[2]", "value": 2.47, "unit": "%"}, {"measurement": "inhibition", "setting": "[3]", "value": 0.04, "unit": "%"}]}
{"compound": "COC(=O)Cn1c(C2CCN(CC3CCC(NC(=O)/C=C/c4ccc(Cl)c(Cl)c4)CC3)CC2)nc2ccccc21", "note": "(centres undefined)", "values": [{"measurement": "inhibition", "setting": "[1]", "value": 1.86, "unit": "%"}, {"measurement": "inhibition", "setting": "[2]", "value": 0.18, "unit": "%"}, {"measurement": "inhibition", "setting": "[3]", "value": 2.43, "unit": "%"}]}
{"compound": "O=C(NCC1CC1)C1CCN(C(c2ccccc2)c2nc3ccccc3s2)CC1", "note": "(centres undefined)", "values": [{"measurement": "inhibition", "setting": "[1]", "value": -0.89, "unit": "%"}, {"measurement": "inhibition", "setting": "[2]", "value": -1.39, "unit": "%"}, {"measurement": "inhibition", "setting": "[3]", "value": -4.85, "unit": "%"}]}
{"compound": "COc1cc(NC(=O)c2c(-c3c(F)cccc3Cl)noc2C)c(OC)cc1Cl", "values": [{"measurement": "inhibition", "setting": "[1]", "value": -2.64, "unit": "%"}, {"measurement": "inhibition", "setting": "[2]", "value": -1.52, "unit": "%"}, {"measurement": "inhibition", "setting": "[3]", "value": -4.01, "unit": "%"}]}
